# Reference: ChEMBL document CHEMBL1961873, “Compounds: GSK PKIS; Assays: Nanosyn kinase panel” (2012)
# Experiments:
# [1] = target: Rho-associated protein kinase 1 (Homo sapiens) (UniProt Q13464); details: at 1 µM;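 note: reported values are mean percent inhibition of ROCK1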
# [2] = target: Rho-associated protein kinase 2 (Homo sapiens) (UniProt O75116); details: at 0.1 µM
# [3] = target: Rho-associated protein kinase 2 (Homo sapiens) (UniProt O75116); details: at 1 µM
# [4] = target: Ribosomal protein S6 kinase alpha-1 (Homo sapiens) (UniProt Q15418); details: at 0.1 µM
# [5] = target: Ribosomal protein S6 kinase alpha-1 (Homo sapiens) (UniProt Q15418); details: at 1 µM
# [6] = target: Ribosomal protein S6 kinase alpha-3 (Homo sapiens) (UniProt P51812); details: at 0.1 µM
# [7] = target: Ribosomal protein S6 kinase alpha-3 (Homo sapiens) (UniProt P51812); details: at 1 µM
# [8] = target: Ribosomal protein S6 kinase alpha-2 (Homo sapiens) (UniProt Q15349); details: at 0.1 µM
# [9] = target: Ribosomal protein S6 kinase alpha-2 (Homo sapiens) (UniProt Q15349); details: at 1 µM
# [10] = target: Ribosomal protein S6 kinase alpha-6 (Homo sapiens) (UniProt Q9UK32); details: at 0.1 µM
# [11] = target: Ribosomal protein S6 kinase alpha-6 (Homo sapiens) (UniProt Q9UK32); details: at 1 µM
# [12] = target: T1, Serine/threonine-protein kinase Sgk1 (Homo sapiens) (UniProt O00141); details: at 0.1 µM
# T1 sequence (whole entry): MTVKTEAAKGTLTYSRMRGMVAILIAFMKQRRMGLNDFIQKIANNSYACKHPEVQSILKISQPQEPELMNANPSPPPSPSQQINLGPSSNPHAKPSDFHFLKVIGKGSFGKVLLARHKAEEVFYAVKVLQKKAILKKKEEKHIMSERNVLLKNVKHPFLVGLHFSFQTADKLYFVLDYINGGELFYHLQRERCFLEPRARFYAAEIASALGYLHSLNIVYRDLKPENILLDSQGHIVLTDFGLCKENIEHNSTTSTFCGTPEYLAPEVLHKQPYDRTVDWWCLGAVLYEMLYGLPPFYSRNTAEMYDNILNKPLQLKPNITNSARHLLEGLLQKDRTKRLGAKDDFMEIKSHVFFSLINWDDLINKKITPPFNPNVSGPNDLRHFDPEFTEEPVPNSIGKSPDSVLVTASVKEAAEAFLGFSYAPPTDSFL
# [13] = target: T1, Serine/threonine-protein kinase Sgk1 (Homo sapiens); details: at 1 µM
# [14] = target: T2, Serine/threonine-protein kinase Sgk2 (Homo sapiens) (UniProt Q9HBY8); details: at 0.1 µM
# T2 sequence (whole entry): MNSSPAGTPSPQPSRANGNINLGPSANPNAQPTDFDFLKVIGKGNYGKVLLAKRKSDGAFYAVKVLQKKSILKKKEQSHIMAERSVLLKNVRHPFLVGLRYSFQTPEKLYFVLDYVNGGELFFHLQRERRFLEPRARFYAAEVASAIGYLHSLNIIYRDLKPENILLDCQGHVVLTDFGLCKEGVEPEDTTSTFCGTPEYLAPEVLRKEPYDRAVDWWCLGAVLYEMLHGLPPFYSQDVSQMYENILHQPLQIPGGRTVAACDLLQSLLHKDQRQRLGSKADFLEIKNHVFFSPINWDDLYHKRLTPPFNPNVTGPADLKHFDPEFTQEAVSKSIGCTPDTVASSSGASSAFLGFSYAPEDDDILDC
# [15] = target: T2, Serine/threonine-protein kinase Sgk2 (Homo sapiens); details: at 1 µM
# [16] = target: T3, Serine/threonine-protein kinase Sgk3 (Homo sapiens) (UniProt Q96BR1); details: at 0.1 µM
# T3 sequence (whole entry): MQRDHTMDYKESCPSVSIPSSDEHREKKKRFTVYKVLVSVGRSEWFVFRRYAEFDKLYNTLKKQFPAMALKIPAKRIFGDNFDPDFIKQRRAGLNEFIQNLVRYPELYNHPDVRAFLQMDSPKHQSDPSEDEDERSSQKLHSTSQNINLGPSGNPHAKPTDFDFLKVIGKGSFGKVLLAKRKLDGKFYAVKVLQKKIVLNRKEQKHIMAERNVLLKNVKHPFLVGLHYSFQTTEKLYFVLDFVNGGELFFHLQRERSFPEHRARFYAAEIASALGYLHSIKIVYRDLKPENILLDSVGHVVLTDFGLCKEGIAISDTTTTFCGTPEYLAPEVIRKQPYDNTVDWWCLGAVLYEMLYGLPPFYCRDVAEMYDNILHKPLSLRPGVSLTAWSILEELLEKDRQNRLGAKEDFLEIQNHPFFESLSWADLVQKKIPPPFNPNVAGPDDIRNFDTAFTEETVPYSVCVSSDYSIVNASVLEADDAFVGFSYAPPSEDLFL
# [17] = target: T3, Serine/threonine-protein kinase Sgk3 (Homo sapiens); details: at 1 µM
# [18] = target: 5'-AMP-activated protein kinase catalytic subunit alpha-1 (Homo sapiens) (UniProt Q13131); details: at 0.1 µM
# [19] = target: 5'-AMP-activated protein kinase catalytic subunit alpha-1 (Homo sapiens) (UniProt Q13131); details: at 1 µM
# [20] = target: 5'-AMP-activated protein kinase catalytic subunit alpha-2 (Homo sapiens) (UniProt P54646); details: at 0.1 µM;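 note: mean inhibition measured on the AMPK complex of alpha2, beta1 and gamma1 subunits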
# Ribosomal protein S6 kinase alpha-2 (Homo sapiens), sequence (Q15349 whole entry): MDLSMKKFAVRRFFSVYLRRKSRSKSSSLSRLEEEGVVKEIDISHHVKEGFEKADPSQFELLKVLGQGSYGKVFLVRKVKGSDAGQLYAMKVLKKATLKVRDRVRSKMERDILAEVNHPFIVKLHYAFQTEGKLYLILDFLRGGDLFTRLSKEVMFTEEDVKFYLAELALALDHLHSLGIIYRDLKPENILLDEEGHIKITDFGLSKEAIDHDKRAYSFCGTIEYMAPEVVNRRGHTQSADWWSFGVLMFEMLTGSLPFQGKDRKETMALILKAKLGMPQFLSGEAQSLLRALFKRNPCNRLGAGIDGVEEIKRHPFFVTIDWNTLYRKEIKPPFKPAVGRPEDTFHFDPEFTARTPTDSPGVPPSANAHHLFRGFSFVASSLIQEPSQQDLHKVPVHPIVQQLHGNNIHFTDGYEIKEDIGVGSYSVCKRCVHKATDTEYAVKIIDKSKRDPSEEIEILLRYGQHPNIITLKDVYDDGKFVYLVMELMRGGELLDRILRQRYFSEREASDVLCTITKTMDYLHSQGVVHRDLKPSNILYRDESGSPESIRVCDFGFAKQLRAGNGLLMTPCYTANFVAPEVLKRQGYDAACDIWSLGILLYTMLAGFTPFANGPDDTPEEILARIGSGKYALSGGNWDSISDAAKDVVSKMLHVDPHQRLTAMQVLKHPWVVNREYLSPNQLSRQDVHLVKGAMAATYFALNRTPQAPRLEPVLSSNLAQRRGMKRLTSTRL
# Ribosomal protein S6 kinase alpha-1 (Homo sapiens), sequence (Q15418 whole entry): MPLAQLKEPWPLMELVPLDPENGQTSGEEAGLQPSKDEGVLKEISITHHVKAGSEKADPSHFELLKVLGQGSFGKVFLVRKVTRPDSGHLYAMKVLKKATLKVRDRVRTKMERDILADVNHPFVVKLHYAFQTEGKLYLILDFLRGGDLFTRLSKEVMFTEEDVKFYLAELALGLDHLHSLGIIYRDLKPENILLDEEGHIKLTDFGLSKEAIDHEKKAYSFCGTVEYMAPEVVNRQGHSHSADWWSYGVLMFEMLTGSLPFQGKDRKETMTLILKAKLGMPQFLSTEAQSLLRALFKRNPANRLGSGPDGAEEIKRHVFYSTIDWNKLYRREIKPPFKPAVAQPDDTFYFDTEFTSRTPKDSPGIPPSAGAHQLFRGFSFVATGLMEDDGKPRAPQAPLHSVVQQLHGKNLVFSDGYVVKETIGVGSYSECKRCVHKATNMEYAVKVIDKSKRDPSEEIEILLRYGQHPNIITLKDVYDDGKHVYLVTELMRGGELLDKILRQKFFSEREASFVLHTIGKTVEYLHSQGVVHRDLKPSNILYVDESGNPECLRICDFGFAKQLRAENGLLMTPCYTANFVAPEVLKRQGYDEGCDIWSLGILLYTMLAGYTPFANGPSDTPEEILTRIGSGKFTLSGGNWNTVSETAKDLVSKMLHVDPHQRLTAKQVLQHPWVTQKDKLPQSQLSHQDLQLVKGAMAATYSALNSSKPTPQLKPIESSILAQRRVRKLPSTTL
# Rho-associated protein kinase 1 (Homo sapiens), sequence (Q13464 2-1354 limits assumed): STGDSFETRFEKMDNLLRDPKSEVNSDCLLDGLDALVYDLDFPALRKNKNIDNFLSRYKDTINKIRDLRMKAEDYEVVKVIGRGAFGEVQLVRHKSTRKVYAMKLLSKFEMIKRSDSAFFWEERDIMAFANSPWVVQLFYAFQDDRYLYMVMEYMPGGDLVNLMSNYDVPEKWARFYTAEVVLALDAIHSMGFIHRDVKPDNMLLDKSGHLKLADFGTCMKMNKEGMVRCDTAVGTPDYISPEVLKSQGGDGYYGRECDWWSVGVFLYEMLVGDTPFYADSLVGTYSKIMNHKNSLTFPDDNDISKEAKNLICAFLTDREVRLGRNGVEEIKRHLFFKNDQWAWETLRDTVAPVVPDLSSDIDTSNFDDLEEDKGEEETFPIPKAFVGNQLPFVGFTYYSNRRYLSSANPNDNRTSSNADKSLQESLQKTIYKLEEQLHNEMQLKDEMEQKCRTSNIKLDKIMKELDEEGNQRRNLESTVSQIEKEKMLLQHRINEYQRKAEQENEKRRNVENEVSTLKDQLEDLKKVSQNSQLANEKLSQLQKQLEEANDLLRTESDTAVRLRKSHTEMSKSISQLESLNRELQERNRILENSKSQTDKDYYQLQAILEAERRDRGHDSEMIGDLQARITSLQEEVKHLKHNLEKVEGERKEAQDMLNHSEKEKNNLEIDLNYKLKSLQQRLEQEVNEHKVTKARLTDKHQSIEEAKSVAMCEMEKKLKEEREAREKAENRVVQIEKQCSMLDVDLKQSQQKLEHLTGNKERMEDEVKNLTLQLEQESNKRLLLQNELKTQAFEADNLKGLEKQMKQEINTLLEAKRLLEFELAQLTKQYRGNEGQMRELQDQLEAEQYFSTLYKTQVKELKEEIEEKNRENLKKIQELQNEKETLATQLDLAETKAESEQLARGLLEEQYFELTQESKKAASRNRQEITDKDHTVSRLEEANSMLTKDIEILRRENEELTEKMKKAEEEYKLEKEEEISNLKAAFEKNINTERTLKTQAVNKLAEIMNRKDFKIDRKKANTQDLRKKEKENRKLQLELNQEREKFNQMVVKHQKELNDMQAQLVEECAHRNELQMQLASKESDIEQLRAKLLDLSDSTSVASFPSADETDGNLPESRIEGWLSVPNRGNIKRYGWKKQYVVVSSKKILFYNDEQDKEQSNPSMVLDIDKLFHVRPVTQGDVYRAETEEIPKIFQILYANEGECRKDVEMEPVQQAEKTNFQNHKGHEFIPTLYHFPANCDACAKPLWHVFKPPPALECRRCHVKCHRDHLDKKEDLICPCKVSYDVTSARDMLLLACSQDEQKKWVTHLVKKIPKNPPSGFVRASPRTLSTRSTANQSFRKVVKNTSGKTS
# Rho-associated protein kinase 2 (Homo sapiens), sequence (O75116 whole entry, looked up): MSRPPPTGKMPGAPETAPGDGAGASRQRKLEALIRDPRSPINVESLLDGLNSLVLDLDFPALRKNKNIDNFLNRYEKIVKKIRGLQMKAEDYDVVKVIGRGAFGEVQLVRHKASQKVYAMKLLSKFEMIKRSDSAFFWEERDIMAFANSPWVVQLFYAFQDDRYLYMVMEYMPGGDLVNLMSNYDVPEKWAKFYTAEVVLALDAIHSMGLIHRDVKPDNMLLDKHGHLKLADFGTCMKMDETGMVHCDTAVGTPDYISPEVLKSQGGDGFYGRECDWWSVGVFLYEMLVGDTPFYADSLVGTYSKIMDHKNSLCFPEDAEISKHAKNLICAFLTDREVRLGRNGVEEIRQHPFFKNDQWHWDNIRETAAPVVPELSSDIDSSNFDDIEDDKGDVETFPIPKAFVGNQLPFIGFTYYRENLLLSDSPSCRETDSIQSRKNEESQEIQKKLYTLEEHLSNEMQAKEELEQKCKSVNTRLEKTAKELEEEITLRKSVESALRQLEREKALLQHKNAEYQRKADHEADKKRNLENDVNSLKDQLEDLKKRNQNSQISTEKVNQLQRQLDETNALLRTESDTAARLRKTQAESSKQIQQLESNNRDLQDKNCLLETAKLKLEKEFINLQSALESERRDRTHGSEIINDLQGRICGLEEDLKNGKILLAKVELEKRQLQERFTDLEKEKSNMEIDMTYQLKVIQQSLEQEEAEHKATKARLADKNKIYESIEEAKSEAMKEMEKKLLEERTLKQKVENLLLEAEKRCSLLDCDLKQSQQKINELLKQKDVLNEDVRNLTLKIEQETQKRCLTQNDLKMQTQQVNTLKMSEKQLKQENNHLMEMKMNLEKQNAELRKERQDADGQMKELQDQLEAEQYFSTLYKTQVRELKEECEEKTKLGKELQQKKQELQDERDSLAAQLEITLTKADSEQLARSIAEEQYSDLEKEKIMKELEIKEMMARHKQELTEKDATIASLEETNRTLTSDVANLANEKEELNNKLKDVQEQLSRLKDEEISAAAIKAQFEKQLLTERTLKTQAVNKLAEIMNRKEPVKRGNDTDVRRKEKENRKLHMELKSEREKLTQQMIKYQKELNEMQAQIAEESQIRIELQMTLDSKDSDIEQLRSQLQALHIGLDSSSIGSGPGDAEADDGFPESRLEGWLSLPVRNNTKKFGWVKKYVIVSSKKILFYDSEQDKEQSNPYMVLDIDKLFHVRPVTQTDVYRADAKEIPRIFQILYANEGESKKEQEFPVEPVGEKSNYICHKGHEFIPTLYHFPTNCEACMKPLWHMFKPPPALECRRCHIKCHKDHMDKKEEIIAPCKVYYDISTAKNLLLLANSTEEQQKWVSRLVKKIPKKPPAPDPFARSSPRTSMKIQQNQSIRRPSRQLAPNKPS
# Ribosomal protein S6 kinase alpha-6 (Homo sapiens), sequence (Q9UK32 whole entry): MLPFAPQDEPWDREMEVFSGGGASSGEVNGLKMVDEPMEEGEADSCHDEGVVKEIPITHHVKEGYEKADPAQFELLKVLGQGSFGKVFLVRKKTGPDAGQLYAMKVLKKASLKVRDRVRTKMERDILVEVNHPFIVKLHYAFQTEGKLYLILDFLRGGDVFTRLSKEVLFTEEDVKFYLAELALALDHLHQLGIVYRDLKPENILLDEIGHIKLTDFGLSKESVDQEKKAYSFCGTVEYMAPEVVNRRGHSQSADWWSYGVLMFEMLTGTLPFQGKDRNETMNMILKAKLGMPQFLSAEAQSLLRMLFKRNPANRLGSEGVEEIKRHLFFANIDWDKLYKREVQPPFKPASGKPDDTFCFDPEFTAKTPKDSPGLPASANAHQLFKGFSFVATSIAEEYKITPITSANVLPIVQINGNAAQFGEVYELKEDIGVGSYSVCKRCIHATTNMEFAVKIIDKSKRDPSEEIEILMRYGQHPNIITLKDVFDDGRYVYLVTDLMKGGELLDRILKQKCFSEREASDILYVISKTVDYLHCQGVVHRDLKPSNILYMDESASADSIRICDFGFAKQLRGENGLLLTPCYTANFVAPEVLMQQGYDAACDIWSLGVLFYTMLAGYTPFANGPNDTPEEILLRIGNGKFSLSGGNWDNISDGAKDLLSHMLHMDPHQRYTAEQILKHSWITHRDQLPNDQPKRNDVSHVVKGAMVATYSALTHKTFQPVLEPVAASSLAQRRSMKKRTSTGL
Compound,inhibition [1] [%],inhibition [2] [%],inhibition [3] [%],inhibition [4] [%],inhibition [5] [%],inhibition [6] [%],inhibition [7] [%],inhibition [8] [%],inhibition [9] [%],inhibition [10] [%],inhibition [11] [%],inhibition [12] [%],inhibition [13] [%],inhibition [14] [%],inhibition [15] [%],inhibition [16] [%],inhibition [17] [%],inhibition [18] [%],inhibition [19] [%],inhibition [20] [%]
NC(=O)c1cccc(Nc2nccc(Nc3cccc(F)c3)n2)c1,0.46,0.51,1.52,-1.2,1.35,0.35,1.16,1.27,1.94,1.27,6.03,0.89,-0.08,3.63,3.3,0.73,-1.45,-0.48,3.96,1.99
COc1cc2ncn(-c3cc(OCc4ccccc4S(C)(=O)=O)c(C#N)s3)c2cc1OC,6.5,5.73,6.61,5.57,14,5.02,13.7,3.37,10.2,3.14,16.4,2.34,4.47,2.96,4.38,4.43,4.05,33.4,74.6,5.84
NS(=O)(=O)c1ccc(Nc2cc(-c3cccc(O)c3)n[nH]2)cc1,2.17,3.43,4.85,2.5,6.11,2.14,6.36,1.18,5.39,1.24,4.67,6.76,4.48,2.52,1.36,6.64,2.75,5.36,11.1,5.11
CS(=O)(=O)Nc1cccc(-c2ccc3c(NC(=O)C4CC4)n[nH]c3c2)c1,0.09,0.82,-0.9,-0.15,-0.83,1.31,1.41,1.1,2.19,1.24,1.64,1.2,1.36,0.93,-0.04,1.19,-0.96,1.97,1.56,-0.32
FC(F)(F)c1ccc(-c2nn3ncccc3c2-c2ccnc(Nc3ccc4c(c3)OCCO4)n2)cc1,2.51,4.66,8.18,1.49,3.18,2.19,5.4,-0.87,0.6,-0.08,0.72,9.07,10.2,5.69,10.8,7.48,12.9,1.3,4.07,5.75
NS(=O)(=O)c1cccc(Nc2cc(-c3ccc(F)cc3)n[nH]2)c1,3.34,3.4,8.75,3.22,7.2,2.09,5.61,2.21,4.15,1.89,4.03,3.81,7.2,3.76,8.09,3.81,7.42,3.82,14.4,2.4
CCS(=O)(=O)c1ccc(OC)c(Nc2ncc(-c3cccc(OC)c3)o2)c1,2.35,0.89,1.18,0.6,4.04,-0.45,0.81,1.33,4.86,-0.11,3.54,1.35,2.05,3.12,5.99,3.65,-0.11,1.32,1.33,-0.63
Cc1ccc(C(=O)NC2CC2)cc1-c1ccc2[nH]ncc2c1,6.16,0.52,16.1,1.16,1.93,2.94,4.97,-0.94,0.23,-0.73,-0.57,-2.34,-1.16,-5.03,-0.82,-5.05,1.68,-1.87,0.2,0.12
Cc1ccc(Nc2ccnc(Nc3cccc(C(N)=O)c3)n2)cc1O,5.78,4.11,13.6,2.41,3.62,1.82,2.23,1.81,3.37,2.28,7.33,1.93,4.05,5.55,3.06,1.32,3.83,2.46,6.79,1.35
COc1cc2ncnc(Nc3ccc4c(cnn4Cc4ccccc4)c3)c2cc1OC,6.38,2.52,7.05,0.76,2.15,0.6,2.23,2.97,3.65,1.46,1.92,2.26,1.9,1.23,-1.13,2.62,1.35,1.38,3.13,5.92
COc1cccc(-n2nc(C)c3c(N/N=C(\C)c4ccncc4)ncnc32)c1,-1.87,-0.57,-1.33,-1.25,-0.11,0.34,1.55,1.45,0.23,-0.47,0.03,-0.15,0.8,1.28,5.85,0.38,0.52,-0.66,0.55,2.15
COc1cc(/C=N/Nc2ncnc3c2cnn3C(C)C)ccc1O,4.3,0.86,2.83,10.4,1.08,0.95,1.27,1.98,2.99,1.4,3.17,1.69,2.88,1.5,1.93,0.68,2.8,1.32,4.22,3.01
